The text below walks through data of PubChem BioAssay (NCATS).

The nature of test [1]: qHTS assay to identify small molecule inhibitors of chordoma cells - UCH-2 (AID 1259356). Note: potency is the fitted concentration of half-maximal effect.
The nature of test [2]: P-glycoprotein substrates identified in KB-8-5-11 adenocarcinoma cell line, qHTS therapeutic library screen (AID 1346987). Note: nearly all actives have a fitted effect of over 65% in size. Note: potency is the fitted concentration of half-maximal effect. In outline: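 KB-8-5-11: colchicine-selected sub-line of KB-3-1 over-expressing P-gp; assay medium lacked colchicine. 72 h drug exposure at 37 degree C, CellTiter-Glo.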
Test [3] can be described thus: qHTS profiling for inhibitors of Plasmodium falciparum (3D7) proliferation (AID 743322; call rule not given here;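 note: infected erythrocytes exposed to compound for 72 h before lysis; 100% = DMSO vehicle wells and 0% = 0.29 µM artemisinin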). The settings on record: P. falciparum 3D7 proliferation; at 28.7 µM (top of the series) unless noted. An outline of the steps: (§1)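 Erythrocytes infected with P. falciparum (0.3% parasitemia, 2.5% hematocrit) incubated with compounds 72 h at 37 C, 5% CO2. Lysis with saponin/Triton buffer containing SYBR Green I, overnight at room temperature in the dark; DNA fluorescence (485/535 nm) normalised to 0.29 uM artemisinin and DMSO.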
(qHTS replaces the single test concentration by a dilution series.)

Test [4] is described as follows: qHTS profiling for inhibitors of Plasmodium falciparum (DD2) proliferation (AID 743323; call rule not given here). The settings on record: lower = more inhibition; at 28.7 µM (top of the series) unless noted. In outline:
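1536-well qHTS; infected RBCs 0.3% parasitemia/2.5% Hct final; cpd 72 h 37 C 5% CO2; lysis buffer + SYBR Green I, o/n RT dark; FI 485/535; norm. to 0.29 uM artemisinin and DMSO, plate-stack corrected.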

The nature of test [5]: qHTS profiling for inhibitors of Plasmodium falciparum (HB3) proliferation (AID 743324).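 Note: 100% = DMSO vehicle wells and 0% = artemisinin-treated control wells.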 The settings on record: Plasmodium falciparum HB3 blood-stage proliferation; at 28.7 µM (top of the series) unless noted. In outline: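 P. falciparum HB3 grown in erythrocytes (0.3% parasitemia, 2.5% hematocrit final) with compound for 72 h at 37 C, 5% CO2. Parasite DNA detected by SYBR Green after saponin/triton lysis overnight; normalized to 0.29 uM artemisinin and DMSO.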

Test [6] is described as follows: Identifying Small Molecule Inhibitors of Pancreatic Cancer Stem Cells (A2780, Spheroid) (AID 1259357).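 Note: compound exposure lasted 48 h before the ATP luminescence read; 100% = DMSO treated cells and 0% = wells without cells.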 The settings on record: Potency: A2780 spheroid viability. In outline:
(§2)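 Pre-formed 14-day tumor spheroids or adherent cells dosed and incubated 48 h, 37C, 5% CO2. Viability assessed by CellTiter-Glo.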

A short description of test [7]: Identifying Small Molecule Inhibitors of Pancreatic Cancer Stem Cells (SN12C, Spheroid) (AID 1259360). Note: potency is the fitted concentration of half-maximal effect. The settings on record: Potency: SN12C spheroid viability. In outline:
as §2

Test [8] is described as follows: Identifying Small Molecule Inhibitors of Pancreatic Cancer Stem Cells (A278, Adherent) (AID 1259361). Note: nearly all actives have a fitted effect of over 35% in size. An outline of the steps: (§3)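 Luminescent ATP readout (CellTiter-Glo) quantifies surviving cells after a 48 h drug incubation. Normalization uses DMSO wells as no inhibition and media-only wells as full inhibition; bortezomib served as positive control.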
Test [9] in a line: qHTS profiling of the MIPE4 collection as inhibitors of Plasmodium falciparum (3D7) proliferation (AID 743344; call rule not given here;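 note: scaled between DMSO vehicle wells and 0.29 µM artemisinin as full inhibition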). The settings on record: P. falciparum 3D7 in erythrocytes, SYBR Green DNA fluorescence, 72 h; at 28.5 µM (top of the series) unless noted. An outline of the steps: as §1
A short description of test [10]: qHTS profiling of the MIPE4 collection as inhibitors of Plasmodium falciparum (DD2) proliferation (AID 743345; call rule not given here). The settings on record: P. falciparum Dd2 in erythrocytes, SYBR Green DNA, 72 h; at 28.5 µM (top of the series) unless noted. In outline: as §1
Test [11] in a line: qHTS profiling of the MIPE4 collection as inhibitors of Plasmodium falciparum (DD2) proliferation (Rep 2) (AID 743346; call rule not given here). The settings on record: P. falciparum Dd2 in erythrocytes, SYBR Green DNA, 72 h; at 28.5 µM (top of the series) unless noted. An outline of the steps:
as §1

The nature of test [12]: qHTS profiling of the MIPE4 collection as inhibitors of Plasmodium falciparum (HB3) proliferation (AID 743347; call rule not given here;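 note: plate controls were DMSO vehicle wells for no effect and artemisinin wells for full effect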). The settings on record: P. falciparum HB3 in erythrocytes, SYBR Green DNA, 72 h; at 28.5 µM (top of the series) unless noted. An outline of the steps:
as §1

A short description of test [13]: Identifying Small Molecule Inhibitors of Pancreatic Cancer Stem Cells (Panc1, Adherent) (AID 1259362). Note: potency is the fitted concentration of half-maximal effect. The settings on record: Potency: viability. An outline of the steps: as §3
A short description of test [14]: P-glycoprotein substrates identified in KB-3-1 adenocarcinoma cell line, qHTS therapeutic library screen (AID 1346986). Note: nearly all actives have a fitted effect of over 60% in size. In outline: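 KB-3-1 parental cells and P-gp-overexpressing KB-8-5-11 (colchicine omitted during assay) plated at 500 cells/well, dosed in dose-response, incubated 72 h at 37 degree C. CellTiter-Glo luminescence read; KB-8-5-11 also tested with tariquidar.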

The nature of test [15]: Identifying Small Molecule Inhibitors of Pancreatic Cancer Stem Cells (Panc1, Spheroid) (AID 1259359).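 Note: potency is the fitted concentration of half-maximal effect; compound exposure lasted 48 h before reading.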 In outline: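 Cytotoxicity read by CellTiter-Glo luminescence after 48 h compound exposure at 37C; percent activity scaled between DMSO-treated cells and cell-free wells. Spheroid formats used cells pre-formed 14 days in stem cell media on hydrogel.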

Several values for one entry are separate records, joined by “and”; a condition that tells them apart may be missing. Equal entries are not always repeated. Inconclusive results are not listed. Activity calls are given as the source filed them. Unless noted, calls come from the whole dose curve; as a rule, active = well fitted curve in the direction sought with a large enough effect; inconclusive = small, poorly fitted or top-dose-only effect, or another doubt; inactive = no such curve, though single readings can be large; an effect the other way counts as inactive or inconclusive. Where a SMILES comes first, the peptide text is derived from it. Non-standard residues stand in square brackets, D forms with d. Residues, ends and D or L forms follow the SMILES beside them. Bridges are numbered along the chain shown (N, C = ends). [ ]: non-standard residue; d: D form. The star is where a group is joined. Dab(CH2SO3H) = N[C@@H](CCNCS(=O)(=O)O)C(=O)O; X3 = CC[C@@H](C)CCCCC(=O)*; Orn = NCCC[C@H](N)C(=O)O; Dab = NCC[C@H](N)C(=O)O

Regarding `COc1cc2c(cc1O)CCN[C@]21CS[C@@H]2c3c(OC(C)=O)c(C)c4c(c3[C@H](COC1=O)N1[C@@H]2[C@H]2c3c(cc(C)c(OC)c3O)C[C@@H]([C@@H]1O)N2C)OCO4`, in test [1], the Potency result is “inactive”. Also, the Potency in [2] was 1.46 µM (active) and 1.41 µM (active).
`O=C1C(=O)c2ncccc2-c2cccnc21`: the Potency entry in [1] was “inactive”. In test [2], the Potency is 1.16 µM (active).
Regarding `CCC1(Cc2ccc(N)cc2)CCC(=O)NC1=O` (stereo unspecified), in [3], the remaining parasite growth % (stronger effect = lower value) amounted to 99.6% [at 57.5 µM]. For the same molecule, in test [4], the activity, percent of control was found to be 97.2% [at 57.5 µM]. Further, the remaining proliferation (% of control), lower = more inhibition in test [5] is 89.8% [at 57.5 µM]. Further, the Potency entry in test [6] and in test [7] was “inactive” in each case. Also, the IC50 (viability decrease) result in test [8] is “inactive”.
In the case of `CC(O)CO` (stereo unspecified), the Potency result in [1] and in test [2] was “inactive” in each case.
As for `CC(C)C[C@@H]1NC(=O)[C@H](CCCN)NC(=O)[C@H](C(C)C)NC(=O)[C@@H]2CCCN2C(=O)[C@@H](Cc2ccccc2)NC(=O)[C@H](CC(C)C)NC(=O)[C@H](CCCN)NC(=O)[C@H](C(C)C)NC(=O)[C@@H]2CCCN2C(=O)[C@@H](Cc2ccccc2)NC1=O` (cyclo(V[Orn]L[dF]PV[Orn]L[dF]P)), in test [3], the remaining parasite growth % (stronger effect = lower value) is -2.61%. For the same molecule, the activity, percent of control in test [4] was -0.499%. Further, in test [5], the remaining proliferation (% of control), lower = more inhibition was -1.03%. In test [9], this molecule showed a parasite growth, % of DMSO control of 6.95%. The same molecule gave a parasite growth remaining, % of DMSO control (lower = more inhibition) in test [10] of 5.43%. In test [11], the parasite growth, % of control (lower = inhibition) turned out to be 6.21%. Moreover, in [12], the growth, % of control amounted to 4.03%. Further, in test [1], the Potency is 8200 nM (active). In addition, the Potency result in test [2] was “inactive”.
As to `CCc1ccc2c(c1)N(CC(C)CN(C)C)c1ccccc1S2` (stereo unspecified), in test [1], the Potency result was “inactive”. Besides, the Potency in [2] is 25.9 µM (active).
As for `CCCC(=O)O[C@]1(C(=O)CCl)[C@H](C)C[C@@H]2[C@H]3CCC4=CC(=O)C=C[C@]4(C)[C@@]3(F)C(=O)C[C@@]21C`, the remaining parasite growth % (stronger effect = lower value) in test [3] stood at 0.271%. The activity, percent of control in test [4] worked out at 1.4%. In addition, in test [5], the remaining proliferation (% of control), lower = more inhibition is 1.97%. In test [9], this molecule had a parasite growth, % of DMSO control of 7.36%. In [10], the parasite growth remaining, % of DMSO control (lower = more inhibition) was 7.93%. Also, in test [11], the parasite growth, % of control (lower = inhibition) turned out to be 32.4%. The molecule further had a growth, % of control in [12] of 7.79%. In [1], the Potency entry is “inactive”. Also, the Potency in test [2] was 13 µM (active).
For the molecule `CC(=O)O[C@]1(C(C)=O)CC[C@H]2[C@@H]3CCC4=CC(=O)CC[C@]4(C)[C@@]3(F)[C@@H](O)C[C@@]21C`, the Potency entry in test [1] and in test [2] was “inactive” throughout.
In test [9], `CC(C)N=c1cc2n(-c3ccc(Cl)cc3)c3ccccc3nc-2cc1Nc1ccc(Cl)cc1` gave a parasite growth, % of DMSO control of 10.9%. For the same molecule, in [10], the parasite growth remaining, % of DMSO control (lower = more inhibition) was 7.22%. Moreover, the parasite growth, % of control (lower = inhibition) in test [11] came to 166%. This molecule also had a growth, % of control in test [12] of 47.5%. For the same molecule, in test [1], the Potency result was “inactive”.
Consider `O=C(O)C[C@H](O)C[C@H](O)/C=C/c1c(C2CC2)nc2ccccc2c1-c1ccc(F)cc1`, for which, in test [1], the Potency entry is “inactive”. The Potency in test [2] was 8.2 µM (active) and 5.17 µM (active).
Turning to `CC(=O)N(CC(C)C(=O)O)c1c(I)cc(I)c(N)c1I` (stereo unspecified), the Potency result in test [1] and in test [2] was “inactive” each time.
In the case of `CC[C@@H](C)CCCCC(=O)N[C@@H](CCNCS(=O)(=O)O)C(=O)N[C@H](C(=O)N[C@@H](CCNCS(=O)(=O)O)C(=O)N[C@H]1CCNC(=O)[C@H]([C@@H](C)O)NC(=O)[C@H](CCNCS(=O)(=O)O)NC(=O)[C@H](CCNCS(=O)(=O)O)NC(=O)[C@H](CC(C)C)NC(=O)[C@@H](CC(C)C)NC(=O)[C@H](CCNCS(=O)(=O)O)NC1=O)[C@@H](C)O` (X3-[Dab(CH2SO3H)]T[Dab(CH2SO3H)][Dab][Dab(CH2SO3H)][dL]L[Dab(CH2SO3H)][Dab(CH2SO3H)]T; lactam 4-C), the Potency result in [1] and in [2] was “inactive” each time.
With `CCC1(O)CC2CN(CCc3c([nH]c4ccccc34)[C@@](C(=O)OC)(c3cc4c(cc3OC)N(C=O)[C@H]3[C@](O)(C(=O)OC)[C@H](OC(C)=O)[C@]5(CC)C=CCN6CC[C@]43[C@@H]65)C2)C1` (stereo partly specified), the remaining parasite growth % (stronger effect = lower value) in [3] was found to be 8.01%. Moreover, in test [4], the activity, percent of control amounted to 13.7%. The remaining proliferation (% of control), lower = more inhibition in test [5] was determined as 8.78%. Also, the Potency is 3320 nM (active) in test [7] and 2.6 nM (active) in [13]. For the same molecule, in [8], the IC50 (viability decrease) was 418 nM (active).
For `CC(C)(C)NCC(O)COc1cccc2c1CCCC2=O` (stereo unspecified), the Potency entry in [14] and in [2] was “inactive” throughout.
`CCOc1nc2cccc(C(=O)OCc3oc(=O)oc3C)c2n1Cc1ccc(-c2ccccc2-c2noc(O)n2)cc1`: the Potency entry in test [14] and in test [2] was “inactive” in each case.
As to `CCCCCCc1cccc(NC(=O)[C@H](N)CCP(=O)(O)O)c1`, the outcome in test [14] and in test [2] was “inactive [at 9.29 µM]” throughout.
For the molecule `CN(NC(=O)CC(=O)NN(C)C(=S)c1ccccc1)C(=S)c1ccccc1`, the remaining parasite growth % (stronger effect = lower value) in test [3] worked out at 2.19% [at 57.5 µM]. Moreover, in test [4], the activity, percent of control worked out at 4.04% [at 57.5 µM]. Also, in test [5], the remaining proliferation (% of control), lower = more inhibition was 5.46%. Moreover, the figures for the Potency in [15], in [7] and in [2] were 3.3 nM (active), 743 nM (active) and 0.0517 µM (active), respectively. Also, the Potency result in test [13] is “inactive”.
For `O=C(NCC(=O)N1CC[C@H](NC2CCC(O)(c3ccc(-c4ncccn4)cn3)CC2)C1)c1cccc(C(F)(F)F)c1` (stereo partly specified), the Potency entry in [14] and in [2] was “inactive” throughout.
As to `CCC(C)(O)C(O)C(=O)OCc1ccc(O[C@@H]2O[C@H](CO)[C@@H](O)[C@H](O)[C@H]2O)cc1` (stereo partly specified), the Potency result in test [14] is “inactive”.
Regarding `COc1ccc(C(O[C@@H]2O[C@H](CO)[C@@H](O)[C@H](O)[C@H]2O)C(CO)Oc2ccc(/C=C/CO)cc2OC)cc1O` (stereo partly specified), the Potency entry in test [14] and in test [2] was “inactive” each time.
For `COc1ccccc1[C@@H]1C2=C(CC(C)(C)CC2=O)Nc2n[nH]c(C(F)(F)F)c21`, the Potency entry in test [14] was “inactive”.
For the molecule `CC[C@H]1OC(=O)[C@H](C)[C@@H](O[C@H]2C[C@@](C)(OC)[C@@H](O)[C@H](C)O2)[C@H](C)[C@@H](O[C@@H]2O[C@H](C)C[C@H](N(C)C)[C@H]2O)[C@@](C)(O)C[C@@H](C)[C@@H]2N[C@@H](COCCOC)OC([C@H]2C)[C@]1(C)O`, the Potency entry in [14] is “inactive”.
